Assay results taken from PubChem BioAssay (EPA / NIEHS).
“And” between values parts separate entries of the source, which are not always exact repeats. Equal values may be shown once. Results filed as inconclusive are left out. The source made the active and inactive calls. The calls were made as follows: active = hit-call score of the fitted dose curve at least 0.9, where 1 is the maximum; inconclusive = response in the unintended direction; inactive = score below 0.9.

Assays:
[1] = target: rat Glutamate, MK-801 Agonist Site (GluNMDA_MK801), Grin1 (gene 24408) (UniProt P35439); experiment: NVS_LGIC_rGluNMDA_MK801_Agonist: NovaScreen (NVS) Ligand-Gated Ion Channel Assay for rat Glutamate, MK-801 Agonist Site (GluNMDA_MK801) (AID 2283340)
How it was run: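 Rat forebrain membrane preparation; MK-801-site radioligand binding read by filtration and scintillation after 1.5 h. Single-point 25 uM duplicate screen, followed by singleton concentration series to 50 uM max; DMSO baseline.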

[2] = target: bovine Estrogen Receptor (ER), ESR1 (gene 407238) (UniProt P49884); experiment: NVS_NR_bER: NovaScreen (NVS) Nuclear Receptor Binding Assay for bovine Estrogen Receptor (ER) (AID 2283345);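 also: actives lower the bound radioligand count which means they displace the ER ligand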
How it was run: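 Scintillation counting of displaced radioligand gave the readout; bovine uterine membrane extract supplied the receptor. Measured 18 h post-dose, normalized to DMSO baseline. Single 25 uM duplicate screen preceded concentration-response follow-up.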

[3] = target: Estrogen receptor (Homo sapiens) (UniProt P03372); experiment: OT_ER_ERaERa_1440: Odyssey Thera (OT) 24-hour HEK293T Protein-Complementation Assay for Estrogen Receptor-alpha/-alpha Homodimer (AID 2283349);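 also: hits raise fluorescence above DMSO for agonists and antagonists alike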
Chain of Estrogen receptor (Homo sapiens) (P03372 whole entry, looked up, the tested form may be a part): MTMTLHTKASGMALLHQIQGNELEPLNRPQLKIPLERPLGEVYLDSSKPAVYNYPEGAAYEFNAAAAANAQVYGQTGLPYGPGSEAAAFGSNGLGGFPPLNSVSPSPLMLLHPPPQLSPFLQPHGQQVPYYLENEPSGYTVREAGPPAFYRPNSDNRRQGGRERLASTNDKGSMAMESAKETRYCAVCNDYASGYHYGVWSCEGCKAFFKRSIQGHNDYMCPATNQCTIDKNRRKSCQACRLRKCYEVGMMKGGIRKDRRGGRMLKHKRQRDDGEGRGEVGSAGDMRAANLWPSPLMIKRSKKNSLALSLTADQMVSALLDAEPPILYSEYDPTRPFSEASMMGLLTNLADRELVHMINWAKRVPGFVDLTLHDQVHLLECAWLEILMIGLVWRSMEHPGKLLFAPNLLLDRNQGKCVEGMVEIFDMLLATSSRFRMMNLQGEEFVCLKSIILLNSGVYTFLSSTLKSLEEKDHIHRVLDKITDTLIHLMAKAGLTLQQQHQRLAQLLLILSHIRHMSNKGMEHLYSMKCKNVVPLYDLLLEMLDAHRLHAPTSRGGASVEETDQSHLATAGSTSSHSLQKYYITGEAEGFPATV
How it was run: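 HEK293T, stable ERα LBD (aa 310-547) homodimer PCA; 24 h compound exposure; mean fluorescence intensity (nuclear for agonists, nuclear plus cytoplasmic for antagonists) vs vehicle; positive fitting direction, DMSO baseline.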

[4] = target: Estrogen receptor (Homo sapiens) (UniProt P03372); experiment: OT_ER_ERaERa_0480: Odyssey Thera (OT) 8-hour HEK293T Protein-Complementation Assay for Estrogen Receptor-alpha/-alpha Homodimer (AID 2283351);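 also: rise in fluorescence from reassembled reporter fragments on ERα LBD homodimer in nucleus or whole cell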
How it was run: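 Cells were treated for 8 hours, then imaged on a laser scanning plate cytometer. Complementation of reporter fragments fused to the human ERα ligand-binding domain (residues 310-547) in HEK293T gave fluorescence, and gain of signal over vehicle was fitted.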

[5] = target: chimpanzee Androgen Receptor (AR), AR (gene 747460) (UniProt O97775); experiment: NVS_NR_cAR: NovaScreen (NVS) Nuclear Receptor Binding Assay for chimpanzee Androgen Receptor (AR) (AID 2283346);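 also: radioligand displacement from AR measured by scintillation counting in a cell-free assay; a loss of bound radioligand signal versus DMSO counts as binding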
Chain of chimpanzee Androgen Receptor (AR), AR (gene 747460) (O97775 whole entry, looked up): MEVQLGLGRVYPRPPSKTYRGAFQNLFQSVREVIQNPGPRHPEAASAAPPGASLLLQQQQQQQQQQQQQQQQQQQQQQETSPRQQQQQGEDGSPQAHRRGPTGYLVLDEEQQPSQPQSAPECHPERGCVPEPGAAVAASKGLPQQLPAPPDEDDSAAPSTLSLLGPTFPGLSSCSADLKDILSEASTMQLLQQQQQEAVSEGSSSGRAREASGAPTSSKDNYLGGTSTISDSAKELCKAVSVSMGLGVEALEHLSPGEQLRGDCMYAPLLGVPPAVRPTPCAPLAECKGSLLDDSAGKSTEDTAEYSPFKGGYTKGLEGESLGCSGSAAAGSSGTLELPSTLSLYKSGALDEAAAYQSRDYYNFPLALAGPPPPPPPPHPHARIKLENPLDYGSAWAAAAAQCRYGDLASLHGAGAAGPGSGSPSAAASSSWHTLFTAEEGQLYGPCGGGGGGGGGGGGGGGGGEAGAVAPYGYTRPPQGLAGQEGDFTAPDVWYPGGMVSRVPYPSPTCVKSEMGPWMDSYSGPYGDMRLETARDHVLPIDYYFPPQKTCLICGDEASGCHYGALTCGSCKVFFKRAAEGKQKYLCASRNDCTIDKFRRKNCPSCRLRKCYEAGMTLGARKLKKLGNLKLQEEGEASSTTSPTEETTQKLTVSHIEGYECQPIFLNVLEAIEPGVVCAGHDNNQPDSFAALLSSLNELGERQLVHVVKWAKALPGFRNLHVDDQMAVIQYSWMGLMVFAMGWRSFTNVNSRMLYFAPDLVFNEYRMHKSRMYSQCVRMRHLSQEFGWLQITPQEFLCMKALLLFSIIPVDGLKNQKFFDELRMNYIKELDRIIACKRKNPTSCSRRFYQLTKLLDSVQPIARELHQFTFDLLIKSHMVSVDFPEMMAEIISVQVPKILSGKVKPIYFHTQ
How it was run: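 Cell-free competition binding with insect-cell (Sf9/Sf21) extracted chimpanzee AR; scintillation signal from lysate at 72 h. Screened in duplicate at 25 uM, then concentration-response for actives; fitting relative to DMSO.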

[6] = target: T1, Estrogen receptor (Homo sapiens) + Estrogen receptor beta (Homo sapiens) (UniProt P03372+Q92731); experiment: OT_ER_ERaERb_0480: Odyssey Thera (OT) 8-hour HEK293T Protein-Complementation Assay for Estrogen Receptor-alpha/-beta Heterodimer (AID 2283352)
T1 sequence (P03372 whole entry, looked up, the tested form may be a part): as the sequence (P03372 whole entry, looked up, the tested form may be a part) above
T1 sequence (Q92731 whole entry, looked up, the tested form may be a part): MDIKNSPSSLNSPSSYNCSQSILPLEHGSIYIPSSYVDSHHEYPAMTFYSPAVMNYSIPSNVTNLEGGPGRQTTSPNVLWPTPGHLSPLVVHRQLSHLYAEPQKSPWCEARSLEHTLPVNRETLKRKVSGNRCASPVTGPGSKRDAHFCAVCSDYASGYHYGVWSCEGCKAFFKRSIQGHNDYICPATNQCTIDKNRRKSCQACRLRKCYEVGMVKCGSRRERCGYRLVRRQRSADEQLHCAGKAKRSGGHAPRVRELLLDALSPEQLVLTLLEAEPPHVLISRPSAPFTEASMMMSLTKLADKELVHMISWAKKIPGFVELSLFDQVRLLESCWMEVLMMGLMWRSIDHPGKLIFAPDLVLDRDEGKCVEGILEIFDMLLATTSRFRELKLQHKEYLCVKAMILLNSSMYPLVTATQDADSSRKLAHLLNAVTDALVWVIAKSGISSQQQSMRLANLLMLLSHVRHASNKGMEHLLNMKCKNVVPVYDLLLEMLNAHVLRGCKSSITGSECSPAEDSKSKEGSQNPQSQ
How it was run: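 Human HEK293T cells were treated for 8 hours and receptor heterodimerisation was detected through reconstitution of a fluorescent reporter split between ER-alpha and ER-beta ligand-binding domains. Activity was analysed as gain of signal against DMSO.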

[7] = target: T1, Estrogen receptor (Homo sapiens) + Estrogen receptor beta (Homo sapiens); experiment: OT_ER_ERaERb_1440: Odyssey Thera (OT) 24-hour HEK293T Protein-Complementation Assay for Estrogen Receptor-alpha/-beta Homodimer (AID 2283356);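 also: heteromer of ER alpha and ER beta binding domains; hits raise reporter fluorescence and both agonists and antagonists give an increase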
How it was run: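 24 h exposure; HEK293T PCA cells with ERα/ERβ LBD fragments; signal rise in nuclear or whole-cell fluorescence over vehicle.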

[8] = target: Glucocorticoid receptor (Homo sapiens) (UniProt P04150); experiment: NVS_NR_hGR: NovaScreen (NVS) Nuclear Receptor Binding Assay for human Glucocorticoid Receptor (GR) (AID 2283363);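 as to AC50: activity is loss of specific radioligand binding signal relative to DMSO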
Chain of Glucocorticoid receptor (Homo sapiens) (P04150 whole entry, looked up): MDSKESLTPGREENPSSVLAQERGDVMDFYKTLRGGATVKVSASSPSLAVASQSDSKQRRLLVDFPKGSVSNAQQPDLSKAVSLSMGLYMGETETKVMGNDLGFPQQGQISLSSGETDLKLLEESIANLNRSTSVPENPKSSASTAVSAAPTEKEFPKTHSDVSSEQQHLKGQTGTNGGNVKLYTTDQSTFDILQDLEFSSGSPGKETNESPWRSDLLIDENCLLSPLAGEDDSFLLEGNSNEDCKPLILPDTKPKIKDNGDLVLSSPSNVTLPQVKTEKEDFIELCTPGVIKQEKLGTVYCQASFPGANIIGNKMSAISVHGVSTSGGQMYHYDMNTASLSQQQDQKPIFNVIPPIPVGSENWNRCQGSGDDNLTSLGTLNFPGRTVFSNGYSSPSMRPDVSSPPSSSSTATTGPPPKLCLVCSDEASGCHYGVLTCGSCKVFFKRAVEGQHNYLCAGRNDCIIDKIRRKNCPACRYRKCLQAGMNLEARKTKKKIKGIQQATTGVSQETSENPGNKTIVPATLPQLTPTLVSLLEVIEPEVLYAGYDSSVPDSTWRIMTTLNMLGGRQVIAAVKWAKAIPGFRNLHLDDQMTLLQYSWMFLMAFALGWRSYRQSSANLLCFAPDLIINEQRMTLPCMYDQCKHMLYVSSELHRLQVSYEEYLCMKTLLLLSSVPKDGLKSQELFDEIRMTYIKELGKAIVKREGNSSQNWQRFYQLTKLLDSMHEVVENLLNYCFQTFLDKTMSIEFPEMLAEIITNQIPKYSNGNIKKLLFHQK
How it was run: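 Compounds first tested in duplicate at 25 uM, actives followed up in concentration series. Binding to extracted GR protein measured as competitive radioligand displacement, filter scintillation read 16 h post-dosing, normalised to DMSO.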

[9] = target: Estrogen receptor beta (Homo sapiens) (UniProt Q92731); experiment: OT_ER_ERbERb_0480: Odyssey Thera (OT) 8-hour HEK293T Protein-Complementation Assay for Estrogen Receptor-beta/-beta Homodimer (AID 2283357);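 also: active means signal gain over DMSO baseline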
Chain of Estrogen receptor beta (Homo sapiens) (Q92731 whole entry, looked up, the tested form may be a part): as the sequence (Q92731 whole entry, looked up, the tested form may be a part) above
How it was run: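 ER-beta LBD homodimer PCA stably expressed in HEK293T; 8 h compound exposure, then formaldehyde fixation and Draq5 staining. Gain in nuclear/cytoplasmic fluorescence intensity versus DMSO vehicle, read on laser scanning cytometer.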

[10] = target: human Thyroid Receptor Alpha (TRa), THRA (gene 7067) (UniProt P10827); experiment: NVS_NR_hTRa_Antagonist: NovaScreen (NVS) Nuclear Receptor Binding Assay for human Thyroid Receptor Alpha Antagonism (TRa) (AID 2283362);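 also: activity is loss of signal relative to DMSO baseline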
Chain of human Thyroid Receptor Alpha (TRa), THRA (gene 7067) (P10827 whole entry, looked up): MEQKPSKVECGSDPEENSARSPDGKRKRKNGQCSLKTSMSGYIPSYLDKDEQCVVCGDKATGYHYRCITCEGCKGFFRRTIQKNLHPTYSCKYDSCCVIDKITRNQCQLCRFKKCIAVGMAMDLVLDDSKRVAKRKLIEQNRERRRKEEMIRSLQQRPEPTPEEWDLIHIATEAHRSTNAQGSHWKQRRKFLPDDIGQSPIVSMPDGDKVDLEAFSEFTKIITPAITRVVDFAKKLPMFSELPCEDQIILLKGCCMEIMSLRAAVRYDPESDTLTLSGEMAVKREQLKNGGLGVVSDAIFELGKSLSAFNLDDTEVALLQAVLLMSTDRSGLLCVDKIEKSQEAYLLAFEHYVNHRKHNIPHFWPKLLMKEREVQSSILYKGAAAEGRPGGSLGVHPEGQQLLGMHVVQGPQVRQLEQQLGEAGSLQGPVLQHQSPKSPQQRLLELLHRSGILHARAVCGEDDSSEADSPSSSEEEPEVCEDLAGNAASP
How it was run: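 In this biochemical format, receptor protein is dosed with chemical and read after 1 hour via AlphaLISA. Decreases from the DMSO baseline indicate antagonist activity; screening used 25 uM in duplicate before concentration-response confirmation.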

[11] = target: Bile acid receptor (Homo sapiens) (UniProt Q96RI1); experiment: NVS_NR_hFXR_Antagonist: NovaScreen (NVS) Nuclear Receptor Binding Assay for human Farnesoid X Receptor Antagonism (FXR) (AID 2283350)
Chain of Bile acid receptor (Homo sapiens) (Q96RI1 whole entry, looked up): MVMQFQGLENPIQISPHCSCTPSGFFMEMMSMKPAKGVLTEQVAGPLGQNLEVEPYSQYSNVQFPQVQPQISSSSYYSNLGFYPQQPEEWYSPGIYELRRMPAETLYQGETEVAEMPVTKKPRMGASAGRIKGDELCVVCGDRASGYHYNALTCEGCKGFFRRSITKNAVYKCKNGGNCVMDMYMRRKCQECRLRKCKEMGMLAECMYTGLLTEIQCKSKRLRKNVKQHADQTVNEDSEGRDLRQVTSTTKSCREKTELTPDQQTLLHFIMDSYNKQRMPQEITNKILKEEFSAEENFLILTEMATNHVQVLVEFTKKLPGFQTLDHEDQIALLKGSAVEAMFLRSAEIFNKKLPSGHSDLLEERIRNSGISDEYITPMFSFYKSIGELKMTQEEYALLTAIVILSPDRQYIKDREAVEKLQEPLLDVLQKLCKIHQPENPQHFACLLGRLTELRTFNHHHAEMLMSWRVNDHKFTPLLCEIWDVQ
How it was run: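 Antagonist-format time-resolved FRET binding assay with extracted human receptor protein, read 1 hour after compound addition. Compounds first screened at 25 uM in duplicate, then actives tested in concentration series, with loss of signal relative to DMSO.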

[12] = target: Androgen Receptor/SRC-1 Co-activator, AR (gene 367) (UniProt P10275); experiment: OT_AR_ARSRC1_0960: Odyssey Thera (OT) 16-hour HEK293T Protein-Complementation Assay for Androgen Receptor/SRC-1 Co-activator (AID 2283353);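 also: actives raise the signal above DMSO so potency reflects increased AR and SRC-1 complex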
Chain of Androgen Receptor/SRC-1 Co-activator, AR (gene 367) (P10275 whole entry, looked up, the tested form may be a part): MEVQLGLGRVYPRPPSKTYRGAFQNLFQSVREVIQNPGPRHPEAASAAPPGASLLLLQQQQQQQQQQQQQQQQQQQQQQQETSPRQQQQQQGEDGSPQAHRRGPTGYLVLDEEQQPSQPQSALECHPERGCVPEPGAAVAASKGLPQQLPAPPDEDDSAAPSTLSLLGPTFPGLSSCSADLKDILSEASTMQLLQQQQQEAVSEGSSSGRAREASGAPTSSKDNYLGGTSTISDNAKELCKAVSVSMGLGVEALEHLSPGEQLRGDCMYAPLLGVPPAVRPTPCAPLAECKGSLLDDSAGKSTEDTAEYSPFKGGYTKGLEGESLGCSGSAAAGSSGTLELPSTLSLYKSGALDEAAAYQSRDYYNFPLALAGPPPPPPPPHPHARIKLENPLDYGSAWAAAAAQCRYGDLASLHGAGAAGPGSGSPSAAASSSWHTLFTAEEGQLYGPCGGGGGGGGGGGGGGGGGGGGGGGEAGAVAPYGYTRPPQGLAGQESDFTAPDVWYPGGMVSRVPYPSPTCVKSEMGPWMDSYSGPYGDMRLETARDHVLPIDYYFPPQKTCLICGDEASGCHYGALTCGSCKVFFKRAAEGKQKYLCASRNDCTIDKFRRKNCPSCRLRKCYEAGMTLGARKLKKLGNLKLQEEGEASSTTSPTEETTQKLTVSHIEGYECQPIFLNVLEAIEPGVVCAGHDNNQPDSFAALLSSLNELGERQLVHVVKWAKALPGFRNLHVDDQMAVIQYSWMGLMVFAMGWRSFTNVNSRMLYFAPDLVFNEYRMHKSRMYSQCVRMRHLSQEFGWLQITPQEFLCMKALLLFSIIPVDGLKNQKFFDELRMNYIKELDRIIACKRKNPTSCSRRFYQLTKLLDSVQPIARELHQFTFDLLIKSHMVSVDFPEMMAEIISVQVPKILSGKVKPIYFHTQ
How it was run: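 Stable HEK293T line carries AR and SRC-1 each linked to a Venus fragment; chemicals are applied for 16 h, cells imaged at two wavelengths, and the 488 nm nucleus/cytoplasm ratio is taken as the signal, rising relative to DMSO.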

[13] = target: Androgen Receptor/SRC-1 Co-activator, AR (gene 367) (UniProt P10275); experiment: OT_AR_ARSRC1_0480: Odyssey Thera (OT) 8-hour HEK293T Protein-Complementation Assay for Androgen Receptor/SRC-1 Co-activator (AID 2283354);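 also: hits raise the complementation signal above DMSO so AC50 marks enhancers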
How it was run: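 Reconstituted split-Venus YFP signal from AR–SRC-1 interaction, read by imaging 8 h post-dose in stable HEK293T lines. The 488 nm nucleus-to-cytoplasm ratio (≥400 cells/image) was fitted upward against DMSO.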

[14] = target: Bile acid receptor (Homo sapiens) (UniProt Q96RI1); experiment: NVS_NR_hFXR_Agonist: NovaScreen (NVS) Nuclear Receptor Binding Assay for human Farnesoid X Receptor Agonism (FXR) (AID 2283347)
How it was run: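 Agonist-mode FXR assay read by time-resolved FRET 1 h after compound addition, using isolated human receptor protein without cells. Duplicate 25 uM single-point primary screen, concentration series for confirmed actives; DMSO as baseline.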

NCBI gene 100848466 = experiment: NVS_NR_bPR: NovaScreen (NVS) Nuclear Receptor Binding Assay for bovine Progextron Receptor (PR) (AID 2283343);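 as to AC50: actives lower bound radioligand signal below DMSO meaning displacement of the label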
How it was run: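 Competitive radioligand binding with membranes from bovine uterus, scintillation read-out at 18 h post-dose. Compounds first tested in duplicate at 25 uM, then actives in concentration series; loss-of-signal relative to DMSO.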

[15] = target: rat Mineralocorticoid Receptor (MR), Nr3c2 (gene 25672) (UniProt P22199); experiment: NVS_NR_rMR: NovaScreen (NVS) Nuclear Receptor Binding Assay for rat Mineralocorticoid Receptor (MR) (AID 2283355)
How it was run: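 Primary HTS ran in duplicate at a single 25 uM concentration, with concentration-series follow-up for actives. Receptor source: adrenalectomized rat brain supernatant, cell-free. Radioligand displacement read by scintillation at 24 h, relative to DMSO baseline.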

[16] = target: Retinoic acid receptor alpha (Homo sapiens) (UniProt P10276); experiment: NVS_NR_hRAR_Antagonist: NovaScreen (NVS) Nuclear Receptor Binding Assay for human Retinoic Acid Alpha Receptor Antagonism (RAR) (AID 2283358)
How it was run: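 RARalpha antagonism was read by TR-FRET as loss of binding signal versus DMSO, 2 h after chemical addition, in a biochemical format. Single-concentration duplicates (25 uM) were run first, and actives were retested in concentration series.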

Measured: AC50

O=NN(c1ccccc1)c1ccccc1
inactive: [1] | [2] | [3] | [4]

N#Cc1ccc(N(CC(N)=O)CC(F)(F)F)cc1C(F)(F)F
inactive: [3] | [4] | [6] | [7]
active: [5] 0.0178 µM

O=C(O)C(F)(F)C(F)(F)C(F)(F)C(F)(F)C(F)(F)C(F)(F)C(F)(F)C(F)(F)C(F)(F)F
inactive: [2] | [3] | [4] | [8]

Oc1c(Cl)c(Cl)c(Cl)c(Cl)c1Cl
active: [5] 5 µM
inactive: [2] | [3] | [4] | [8]

COc1ccc(O)c(C(C)(C)C)c1
inactive: [3] | [4]
active: [5] 27.7 µM | [6] 50 µM | [7] 53.1 µM | [9] 31.8 µM | [10] 19.3 µM

Cc1cc2c3c(c1)C(c1ccccc1)=N[C@@H](NC(=O)c1ccncc1)C(=O)N3CC2
inactive: [3] | [11] | [6] | [7]

CCOC(=O)C(O)(c1ccc(Cl)cc1)c1ccc(Cl)cc1
inactive: [3] | [4] | [6] | [7] | [9] | [8]
active: [5] 6.34 µM | [12] 37 µM | [13] 66.7 µM

O=S(=O)(O)C(F)(F)C(F)(F)C(F)(F)C(F)(F)C(F)(F)C(F)(F)F
inactive: [14] | [3] | [4] | [10]

CCOCCOC(C)=O
inactive: [2] | [3] | [4]

C[C@]12CCC(=O)C=C1CC[C@@H]1[C@@H]2CC[C@]2(C)C(=O)CC[C@@H]12
active: NCBI gene 100848466 12.8 µM | [2] 25 µM | [5] 0.182 µM | [11] 1.35 µM | [15] 0.0845 µM
inactive: [3] | [4] | [6] | [7] | [9]

CCCCCCCCOC(=O)c1ccccc1C(=O)OCCCCCCCC
inactive: [2] | [3] | [4] | [6] | [12] | [13] | [7] | [9]

CC(C)(c1ccccc1)c1ccc(O)cc1
active: NCBI gene 100848466 19.2 µM | [2] 11.5 µM [middle of 4 runs] | [5] 25 µM | [3] 11.9 µM and 12 µM and 12.1 µM | [4] 11.9 µM and 12 µM | [6] 2.01 µM and 11.9 µM | [7] 11.9 µM | [9] 1.8 µM and 1.91 µM and 2.14 µM | [8] 5.28 µM and 6.67 µM and 16.2 µM

Oc1ccc(Cl)cc1Cl
inactive: [2] | [3] | [4] | [7] | [16] | [10]
active: [6] 66.5 µM | [9] 50 µM

NS(=O)(=O)C(F)(F)C(F)(F)C(F)(F)C(F)(F)C(F)(F)C(F)(F)C(F)(F)C(F)(F)F
active: [4] 76 µM | [6] 72.1 µM | [12] 68.4 µM | [7] 80.2 µM | [9] 86.7 µM
inactive: [2] | [3] | [13]

Clc1ccc(C(Cl)(Cl)Cl)cc1
inactive: [3] | [11] | [4]

Nc1ccc(-c2ccc(N)cc2)cc1
active: [5] 19.9 µM
inactive: [3] | [4] | [6] | [7] | [9]

O=C(O)C(F)(F)C(F)(F)C(F)(F)C(F)(F)C(F)(F)C(F)(F)C(F)(F)C(F)(F)F
inactive: NCBI gene 100848466 | [2] | [3] | [11] | [6] | [7] | [9] | [16]
